# Screening data (PubChem BioAssay)
# This excerpt belongs to a sample that is enriched for hits.
# TDP1 cell CPT – qHTS for Inhibitors of human tyrosyl-DNA phosphodiesterase 1 (TDP1): qHTS in cells in presence of CPT; actives 12% (n = 420,000); chicken DT40 Tdp1-/-;hTDP1 cells + 20 nM CPT, ATP luminescence, 48 h; Potency, µM (series often up to 46.2 µM), without a hit: at the highest dose activity change, negative = growth inhibition, hits mostly inhibitors; note: potency is the fitted concentration of half-maximal effect; nearly all actives have a fitted effect of over 55% in size
#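 Chicken DT40 Tdp1-/- cells complemented with human TDP1, 400 cells/well, exposed to compounds plus 20 nM camptothecin for at least 48 h at 37 C; viability read as ATP content by CellTiter-Glo luminescence.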
# TDP1 cell noCPT – qHTS for Inhibitors of human tyrosyl-DNA phosphodiesterase 1 (TDP1): qHTS in cells in absence of CPT; DT40 Tdp1-/- hTDP1 cells, no CPT, ATP luminescence, 48 h; Potency, µM (top dose mostly 46.2 µM), for the others: at the top dose activity change, negative = growth inhibition, hits mostly inhibitors; actives 15% (n = 420,000); note: potency is the fitted concentration of half-maximal effect; nearly all actives have a fitted effect of over 55% in size
#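 Growth kinetics read by CellTiter-Glo luminescence after ≥48 hr at 37 °C. Cells: DT40 Tdp1-/- stably carrying human TDP1, 400 per well, compound exposure in the absence of CPT (DMSO vehicle).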
# ALOX12 inh – Primary qHTS assay for inhibitors of human arachidonate 12S-lipoxygenase (ALOX12): Round 2; Polyunsaturated fatty acid lipoxygenase ALOX12 (Homo sapiens), P18054; purified 12hLO, xylenol orange hydroperoxide absorbance; Potency, µM (doses to about 108 µM), without a hit: at the highest dose activity change, negative = inhibition, usual class: inhibitors; actives 1.1% (n = 580,000); AID 1671190, 2021; note: potency is the fitted concentration of half-maximal effect
# Target sequence (P18054 whole entry, looked up): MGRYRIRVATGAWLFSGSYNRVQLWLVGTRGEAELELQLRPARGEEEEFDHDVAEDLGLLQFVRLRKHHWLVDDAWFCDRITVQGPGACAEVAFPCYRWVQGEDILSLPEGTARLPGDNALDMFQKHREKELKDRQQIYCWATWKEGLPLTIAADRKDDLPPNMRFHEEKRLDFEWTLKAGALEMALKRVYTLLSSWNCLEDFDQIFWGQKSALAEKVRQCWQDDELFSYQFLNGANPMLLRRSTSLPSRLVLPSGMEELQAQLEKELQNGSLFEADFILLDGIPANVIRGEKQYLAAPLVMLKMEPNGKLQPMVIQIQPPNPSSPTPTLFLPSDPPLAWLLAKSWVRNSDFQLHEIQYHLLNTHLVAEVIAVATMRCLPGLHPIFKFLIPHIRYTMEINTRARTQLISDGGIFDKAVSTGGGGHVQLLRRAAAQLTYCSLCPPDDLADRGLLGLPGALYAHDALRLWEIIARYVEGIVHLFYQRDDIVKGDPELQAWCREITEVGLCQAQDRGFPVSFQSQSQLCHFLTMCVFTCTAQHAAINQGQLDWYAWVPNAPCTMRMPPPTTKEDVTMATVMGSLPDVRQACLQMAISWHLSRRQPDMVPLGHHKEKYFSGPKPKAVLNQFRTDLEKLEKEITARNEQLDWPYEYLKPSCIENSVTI
#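 Hydroperoxide product was detected by ferrous iron/xylenol orange as the 573 to 405 nm absorbance ratio. Arachidonic acid at 40 uM (final) was turned over for 30 min at room temperature by 150 nM human 12hLO, pH 7.0 Hepes buffer, after 15 min compound preincubation.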
# HT1080-NT tox – qHTS for induction of synthetic lethality in tumor cells producing 2HG: qHTS for the HT-1080-NT fibrosarcoma cell line; Potency, µM (doses to about 46.1 µM), for inactives: top-dose activity, negative = less viability, actives largely listed as cytotoxic; actives 1.6% (n = 360,000); HT-1080-NT fibrosarcoma viability, CellTiter-Glo ATP luminescence, 48 h;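 note: NT is the 2HG producing partner of a matched IDH1 knockdown line; potency is the fitted concentration of half-maximal effect; 0% = DMSO-treated cells and -100% = media-only wells without cells; nearly all actives have a fitted effect of over 55% in size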
#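 HT-1080-NT fibrosarcoma cells (2HG-overproducing), 750 cells/well in RPMI with 5% FBS, dosed after 2 h and incubated 48 h at 37C. CellTiter-Glo luminescence normalized to DMSO and no-cell wells; concentration-response curves fitted and classed.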
# HT1080 IDH1KD tx – qHTS for induction of synthetic lethality in tumor cells producing 2HG: qHTS for the HT-1080-IDH1KD cell line; AID 686971, 2013; HT-1080 IDH1 knockdown viability, ATP luminescence, 48 h; Potency, µM (highest dose often 46.1 µM), inactives show at the top dose activity, negative = toxicity, hits mostly cytotoxic; actives 2% (n = 360,000);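 note: potency is the fitted concentration of half-maximal effect; 0% = DMSO wells and -100% = cell-free medium wells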
#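 % activity derives from luminescence (CellTiter-Glo), normalised to DMSO and no-cell wells. HT-1080-IDH1KD cells, 750/well, had 48 h compound exposure at 37 °C.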
# IL1B secr inh – qHTS for Inhibitors of Inflammasome Signaling: IL-1-beta AlphaLISA Primary Screen | actives 4.7% (n = 360,000) | AID 743279, 2014 | activity change, % at 57.5 µM | THP-1 LPS/ATP IL-1B secretion, AlphaLISA, 16 h; hits give low values; in the data active = activity change below about -50%; inconclusive = mostly about -30% to -49%
#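 THP-1 cells pretreated 1 hr with compounds (up to 57.5 uM final), then stimulated with LPS (250 ng/mL final) plus ATP (1.25 mM final); secreted IL-1B measured by AlphaLISA after 16 hr, decreased signal indicating inhibition.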
# An asterisk follows results filed as active; ? = inconclusive; . = no result shown; [ ] = another dose, or the depositor's remark. Unless noted, calls come from the whole dose curve; as a rule, active = well fitted curve in the direction sought with a large enough effect; inconclusive = small, poorly fitted or top-dose-only effect, or another doubt; inactive = no such curve, though single readings can be large; an effect the other way counts as inactive or inconclusive. Unless noted, % is set by controls: 0 for no effect and ±100 for the full control effect.
SMILES,TDP1 cell CPT,TDP1 cell noCPT,ALOX12 inh,HT1080-NT tox,HT1080 IDH1KD tx,IL1B secr inh
O=C(CSc1ccc2ccccc2c1)NCCc1ccc(O)c(O)c1,16.4µM*,23.1µM*,?,-27.3%,?,-52.9*
Cc1ccc(-c2ccc(/C=C(\C#N)c3ccccc3)o2)cc1,.,.,3.3%,.,.,.
Cc1ccc(S(=O)(=O)N2CCN(C(=O)[C@H](Cc3ccccc3)NC(=O)c3ccco3)CC2)cc1,?,?,169.2%,-1.4%,3.2%,11.2
O=C(NC1CCN(Cc2ccccc2)C1)c1ccccc1-c1ncc(-c2ccccc2)o1 (stereo not drawn),.,.,-12.8%,.,.,.
CCc1ccc(NC(=O)Cn2nc(Cc3ccncc3)c3ccccc3c2=O)cc1,.,.,-0.1%,.,.,.
Cc1cc(O)c(/C=N/OCc2ccc(Cl)cc2Cl)c(=O)o1,14.6µM*,?,-12.0%,-20.4%,-10.2%,-12.2
CCn1c2c(c3cc(C(=O)O)ccc31)CCCC2=O,?,25.9µM*,0.0%[57.4 µM],-4.0%,0.3%,9.9
COc1ccc(C(=O)NCCSCc2ccccc2Cl)cc1OC,-12.3%,?,50.1µM*,-7.8%,-11.4%,-5.6
CC(C)(C)C(=O)COC(=O)c1ccccc1Br,.,.,-75.1%,.,.,.
Cc1cccc(C)c1-n1nnnc1C(c1cccs1)N1CCN(C/C=C/c2ccccc2)CC1 (stereo not drawn),?,?,?,?,?,-15.2
C=CCn1c(SCc2c(C)noc2C)nc2sc(C)c(C)c2c1=O,20.6µM*,18.4µM*,-11.0%,15.8µM*,11.2µM*,-21.9
COc1cc(/C=N/NC(=O)Cn2nc([N+](=O)[O-])cc2C)cc(Br)c1OCc1ccccc1,25.9µM*,?,-14.7%,?,?,-8.8
COc1ccc(OC)c(S(=O)(=O)N2CC=C(c3c(C)n(CC(=O)N4CCCC4)c4ccccc34)CC2)c1,16.4µM*,18.4µM*,1.0%,.,.,.
Cc1cc(C(=O)N(Cc2cccs2)C2CC2)c(C)o1,.,.,-27.0%,.,.,.
COc1ccc(N2C(N)=NC(N)=NC2(C)C)cc1,?,0.326µM*,0.0%,9.2µM*,8.2µM*,0.0
N#Cc1cccc(NC(=O)N2CC[C@@]3(CCCN(C(=O)c4cccc(F)c4)C3)C2)c1,-24.7%,20.6µM*,?,.,.,.
CC(C)C(C)N(C)Cc1nnc(-c2ccc(Br)o2)o1 (stereo not drawn),.,.,22.2%,.,.,.
COc1cc2c(cc1OC)C(c1ccccc1)N(CC(=O)Nc1ccc(NC(C)=O)cc1)CC2 (stereo not drawn),.,.,-2.5%,.,.,.
CC(c1cccs1)N(C)Cc1cccn1C (stereo not drawn),.,.,73.6%[176 µM],.,.,.
Cc1ccc(S(=O)(=O)CC(=O)Nc2sc3c(c2C(N)=O)CCCC3)cc1,14.6µM*,20.6µM*,-2.4%,.,.,.
O=C(COc1ccccc1[N+](=O)[O-])OCC(=O)c1ccc(Br)s1,-17.4%,-8.5%,44.7µM*,2.9%,-1.1%,16.6
O=[N+]([O-])c1cccc(/C=C/c2nc3nc4ccccc4nc3n2-c2cccc(C(F)(F)F)c2)c1,.,.,-30.1%,.,.,.
S=C(NCCc1ccccc1)Nc1ccc(Nc2ccccc2)cc1,16.4µM*,?,?,?,?,?
O=C(OCC(=O)C12CC3CC(CC(C3)C1)C2)c1cc(F)c(F)cc1Cl,.,.,-19.2%,.,.,.
Cc1cccc2nc(CSc3nc4[nH]ncc4c(=O)n3-c3ccccc3Cl)cc(=O)n12,14.6µM*,20.6µM*,-18.6%,-12.0%,-10.7%,-6.0
SMILES,TDP1 cell CPT,TDP1 cell noCPT,ALOX12 inh,HT1080-NT tox,HT1080 IDH1KD tx,IL1B secr inh
NC(CCC(=O)NC(CS)C(=O)NCC(=O)O)C(=O)O (stereo not drawn),-8.6%,1.8%,14.2%,2.9%,5.3%,-5.5
CN(Cc1ccc(C(F)(F)F)cc1)C(=O)C1CC(=O)N(Cc2ccco2)C1 (stereo not drawn),4.4%,-17.4%,?,-2.0%,-7.5%,5.9
Cn1cc(C(=O)N2CCCC(c3nnnn3C)C2)cn1 (stereo not drawn),.,.,45.9%,.,.,.
CCC(=O)Nc1ccc2nc(SCc3ccc(F)c4ccccc34)sc2c1,.,.,-16.7%,.,.,.
O=C(COC(=O)CSc1nc2ccccc2o1)NC1CC1,.,.,-3.0%,.,.,.
Cc1ccc(NC(=O)CN(C)C(=O)COc2ccc(C(=O)c3ccc(F)cc3)cc2)cc1,-29.2%,20.6µM*,-17.5%,-6.3%,-9.1%,-23.0
O=C1N[C@@H]2CCN(C(=O)c3ccc4ccccc4c3)[C@@H]2C(=O)N1c1ccc(F)cc1,.,.,-23.7%[176 µM],.,.,.
CCNC(=S)NN=C1c2ccccc2-c2ccccc21,3.66µM*,3.66µM*,35.5µM*,-15.1%,-3.1%,?
Cc1ccc(NC(=O)c2cnn(-c3ccccc3)c2C)cc1,-43.4%,?,0.0%,-0.4%,-4.4%,?
COc1cc(NC(=O)c2cc3cccc(OC)c3o2)cc(C(=O)Nc2cccc(C(F)(F)F)c2)c1,6.51µM*,5.17µM*,-10.7%,?,-17.2%,40.3
COCCN(C(=S)Nc1ccc(C)c(C)c1)C(C)c1ccco1 (stereo not drawn),?,?,-13.1%,-0.4%,7.3%,7.6
N/C(=N\OC(=O)COc1ccc2ccccc2c1)c1ccncc1,20.6µM*,?,.,-6.1%,-6.5%,-15.2
